The values below come from PubChem BioAssay.

The source made the active and inactive calls. The rule behind the calls is not given here.

The assay has as its system Aerobactin synthetase IucA (Klebsiella pneumoniae hvKP1). Description: IucA enzyme inhibition, primary screen, biochemical, Spectrum library (AID 1346200).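 Note: 100% = wells without compound and 0% = wells lacking enzyme.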 The settings on record: malachite green pyrophosphate, A620, at 8 µM, active compounds read low.
For the molecule `CC(=O)Nc1c(I)cc(I)c(C(=O)O)c1I`, the activity remaining was 119% (inactive). The figure for `Nc1cc(C(Cl)=C(Cl)Cl)c(S(N)(=O)=O)cc1S(N)(=O)=O` is 104% (inactive); for `COc1ccc2c(c1OC)OC[C@@H](c1ccc(OC)c(OC)c1OC)C2` it is 95.9% (inactive). Under `CC(=O)O[C@H]1C(=O)[C@@]2(C)C([C@H](OC(=O)c3ccccc3)[C@]3(O)C[C@H](OC(=O)[C@H](O)[C@@H](NC(=O)c4ccccc4)c4ccccc4)C(C)=C1C3(C)C)[C@]1(OC(C)=O)CO[C@@H]1C[C@@H]2O` (stereo not given in full) stands 90.9% (inactive); under `CC(=O)N[C@@H](CC(=O)O)C(=O)O`, 110% (inactive); under `COC(=O)C[C@@H]1C2(C)C(=O)[C@@H](CC3=C4C=C(OC)O[C@@H](c5ccoc5)[C@]4(C)CCC32)[C@H](O)C1(C)C` (stereo not given in full), 93.6% (inactive). Under `CN1C2CC[C@@H]1CC(OC(=O)[C@H](CO)c1ccccc1)C2` (stereo not given in full) stands 102% (inactive). On to `CC12CCC3C(CC3(C)C)C(C)(CCC1=O)O2` (stereo not given), for which the activity remaining is 119% (inactive). The figure for `Cc1c(N(C)CS(=O)(=O)O)c(=O)n(-c2ccccc2)n1C` is 97.1% (inactive); for `Oc1cc2c(cc1O)C1c3ccc(O)c(O)c3OCC1(O)C2` (stereo not given) it is 109% (inactive). Under `Cc1ccc(-c2cc(C(F)(F)F)nn2-c2ccc(S(N)(=O)=O)cc2)cc1` stands 95% (inactive); under `O=c1cccc2ccc(O)c(O)c2c1O`, 86.6% (inactive); under `CC(=O)Oc1cc(C)c2c(c1C=O)Oc1c(c(C)c(OC(C)=O)c3c1C(OC(C)=O)OC3=O)OC2=O` (stereo not given), 106% (inactive). The figure for `O=C(O)c1ccccc1OP(=O)(O)O` is 116% (inactive); for `O=C(/C=C/c1ccccc1)O[C@H]1C[C@@H](O)[C@]2(O)C=CO[C@@H](O[C@@H]3O[C@H](CO)[C@@H](O)[C@H](O)[C@H]3O)[C@H]12` it is 108% (inactive).

For the molecule `COc1cccc(O)c1O`, the activity remaining is 110% (inactive). Under `COC(=O)C1=C(C)NC(C)=C(C(=O)OCC(C)C)C1c1ccccc1[N+](=O)[O-]` (stereo not given) stands 118% (inactive). `CC1(C)S[C@@H]2[C@H](NC(=O)C(C(=O)O)c3ccccc3)C(=O)N2[C@H]1C(=O)O` (stereo not given in full): the activity remaining is 114% (inactive).

Turning to `C[C@@H]1OC(O[C@H]2[C@H](OC(=O)[C@]34CCC(C)(C)CC3C3=CCC5[C@@]6(C)CC[C@H](OC7O[C@@H](C)[C@H](O[C@@H]8OC[C@@H](O)[C@H](O)[C@H]8O)[C@@H](O)[C@H]7O)C(C)(C)C6CC[C@@]5(C)[C@]3(C)CC4O)OC[C@H](O)[C@H]2O)[C@H](O)[C@H](O)[C@H]1O[C@@H]1O[C@H](CO)[C@@H](O)[C@H](O)[C@H]1O` (stereo not given in full), the activity remaining was 99.8% (inactive). The figure for `CCC(C)C(=O)O[C@@H]1C[C@@]2(C)[C@H](c3ccoc3)OC(=O)CC23OC2(C)OC34[C@H](OC(=O)C(C)C)[C@@]3(O)[C@@H](OC(=O)C5(C)OC5C)[C@@]5(C)C[C@]3(O)[C@@](C)([C@H]5CC(=O)OC)C14O2` (stereo not given in full) is 112% (inactive).

For `C#CCCCCCCCCCCCc1ccco1`, the activity remaining is 113% (inactive). The figure for `COc1cc(/C=C/C(=O)O)ccc1O` is 100% (inactive); for `CCC(CCC(C)[C@H]1CCC2C3CC=C4C[C@@H](O)CC[C@]4(C)C3CC[C@@]21C)C(C)C` (stereo not given in full) it is 114% (inactive); for `CC1(C)CC2C1CCC1(C)OC2(C)CCC1O` (stereo not given) it is 120% (inactive). Take `CCC[C@@H]1C[C@@H](C(=O)N[C@H]([C@H]2O[C@H](SC)[C@H](O)[C@@H](O)[C@H]2O)[C@H](C)O)N(C)C1`: the activity remaining was 111% (inactive). The figure for `CC[C@H](C)C(=O)O[C@H]1CCC=C2C=C[C@H](C)C(CCC3C[C@@H](O)CC(=O)O3)[C@H]21` (stereo not given in full) is 102% (inactive); for `CC(C)=CCc1c2c(c3occ(-c4ccc(O)c(O)c4)c(=O)c3c1O)C=CC(C)(C)O2` it is 120% (inactive). `O=C(CCCN1CCN(c2ccccn2)CC1)c1ccc(F)cc1`: the activity remaining is 124% (inactive). With `COc1c2ccoc2c(OC)c2oc(=O)ccc12`, the activity remaining is 121% (inactive). `O=c1c2ccccc2oc2ccc(O)cc12`: the activity remaining was 122% (inactive). Under `OC1=Cc2c(O)cc(O)cc2OC1(O)c1ccc(O)c(O)c1` (stereo not given) stands 81.3% (inactive); under `CC(=O)O[C@@H]1CC[C@@]2(C)C(C[C@@H](OC(C)=O)[C@@]3(C)C4=CC(=O)O[C@@H](c5ccoc5)[C@]4(C)CCC23)C1(C)C` (stereo not given in full), 121% (inactive); under `CC1=CC(=O)CC(C)(C)C1(O)/C=C/C(C)=C\C(=O)O` (stereo not given), 117% (inactive). Under `NCC(O)CC(=O)O` (stereo not given) stands 98.6% (inactive); under `CC(=O)NC1SCCC1=O` (stereo not given), 112% (inactive). The figure for `Nc1ccc(C(=O)O)c(O)c1` (tested in a mixture with another compound) is 86.3% (inactive); for `CN[C@@H]1[C@@H](O[C@H]2O[C@H](CO)[C@@H](N)[C@H](O)[C@H]2O)O[C@H]2C[C@@H](N)[C@H](O[C@H]3[C@H](O)[C@@H](O)[C@H](N)C[C@@H]3N)O[C@@H]2[C@@H]1O` it is 124% (inactive); for `CC(C)=CCCC1(C)C=Cc2c(O)c3c(c(CC=C(C)C)c2O1)OC12C(=CC4CC1C(C)(C)OC2(C/C=C(\C)C(N)=O)C4=O)C3=O` (stereo not given) it is 99.6% (inactive). Take `CC(=O)Oc1cc2c(c(C)c1OC(C)=O)CC=C1[C@@]2(C)CC[C@@]2(C)C3C[C@](C)(C(=O)O)CC[C@]3(C)CC[C@]12C` (stereo not given in full): the activity remaining was 95.9% (inactive). The figure for `OC(c1cc(C(F)(F)F)nc2c(C(F)(F)F)cccc12)C1CCCCN1` (stereo not given) is 120% (inactive).
